Measured values reported in the supplement of paper PMC6555819.

System: THRa:RXRa (NR concentration 90 nM, RXRa partner concentration 90 nM)
Test: PBM binding z-score (relative to random genomic background probes); higher = stronger binding; sequences stand for … in GC…GCGATTGACAGCGTAGAATGAAGG
Method in brief: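 Binding buffer was PBS pH 7.4 with 2% milk, 0.02% Triton X-100, 1 mM DTT, 0.2 mg/mL BSA and 0.4 mg/ml salmon testes DNA. In it, ligand-free nuclear receptor dimers were incubated 1 h on custom Agilent 4×180K protein-binding microarrays carrying double-stranded probes. Antibodies against each partner (one per run) detected binding, and z-scores were calculated against random background probes after regression normalization of scanned fluorescence.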

Row | Sequence | PBM binding z-score
1 | TCTATTAGTTAAAGGGCAACCGACGAGTCCGTTT | 0.666
2 | AGAACGAGGGCACGCTTAGTTGATAGCAGAGTAG | 1.94
3 | AGAATGAGGTTACCAAAGATCTGGGAAACGCTTG | 2.51
4 | TGTCAAAGTTCAACGGTAACGTAAGTATCCACAC | 1.98
5 | TTACCAAGGTGAAAGATCGTTGATGCACGCCTTG | 1.42
6 | CGAACTAGGTCATCCAGGACAGTGTATACATTGA | 3.62
7 | TCTTGTAGATCTAAGGTTAAGAAAGCCGAAGCCT | 2.16
8 | TCTATAAGTTGAAGGGCAACCGACGAGTCCGTTT | 0.466
9 | AGAACGAGGGCACCCTGAGTTGATAGCAGAGTAG | 1.59
10 | GCTAGTTGGTCAGTGAAAGGTCACACACCGGTCG | 3.42
11 | TCTAGAAGGCCAGAGGGTCACTCAAGAGGTACGG | 1.75
12 | TCATATTGGTAAACAGGTGAAAGTCCGTAAGTTA | 0.634
13 | CCTCGGAGGACAACAGGAGGTCAGAGATGCCAGA | 2.83
14 | GCGATTGGGGCATCAGCAGGTTACCATAACTTAA | 1.03
15 | CCTTACGGGTCACTGACAGGTTATAGCCTTTGGA | 2.9
16 | TTACCAAGGAGAGCTGAGGTCGTTGATCCAACTC | 2.56
17 | AGTCAAAGTCCATCTAGGTAACGTAAGATATGCT | 1.14
18 | CTAACGAGGGCATGAGTTGATAGCAAATGCCGAT | 1.2
19 | CCGAGTAGGTTATTGGGCATTCAGGCAACGGTGA | 0.0204
20 | CCGACTGGGGCATGAGGTTACCATAAGCCAGCCC | 1.89

Row | Sequence | PBM binding z-score
21 | ATCGAAAGATCGAGGTGAGTATAGAGAAAGGGAA | 0.955
22 | TATACCGGGTCAAAGGCCAGAGTACGAATGTCGA | 3.36
23 | CCTACTGTGCCAAAGGTCATTGATTCCAATGCTC | 3.46
24 | GGAACGAGGGCACAGTTGATAGCATCTGTCGACG | 1.08
25 | AGAATGAGGTTATACGTTGATCAGGGAAGAAAGT | 2.2
26 | ATCTGTAGGTTACATCCGGGTCATTCAGGCTATG | 3.81
27 | TCCATTAGTTGATTAGGGCAACCGAAACAGCGGA | 0.718
28 | CCTAGCAGGCCAATCTGGGTCGCTCAAGGCTTGA | 2.75
29 | ACTATTAGTTGAGACGAGGCCAACCGATAGGTTG | 2.57
30 | TAGCCTAGGTCAGAGCGGGCCAGTATACGCTATA | 2.85
31 | CCTCGGAGGACAAAAGGTCAGAGCTGTCCGCTTT | 3.07
32 | GCTGCTAGGTCAGGTTGGTCAGCTAGCGGGTACG | 1.71
33 | CGTCCAAGGTCAGAGAGGTCAGTTAATGCCGAGT | 4.39
34 | AGAACGAGGGCAATGAGTTGACAGCACGGGTGGC | 1.19
35 | TCATATAGGAAATACAGGTGAAAGTCGGCATCTA | 0.441
36 | TCGAGTACGTTAGGGGCATTCAGAATGGCGTCGA | 0.637
37 | CCGACTGGGGCAAGGATACCATAACGCACAGCCA | -0.00683
38 | TCTGTTAGTTGAAGGGCAACCGACGAGTCCGTTT | 0.412
39 | ATCTCTAGGTAAGACTAAGTTCAGTGAAGAACGC | 1.34
